From PubChem BioAssay AID651 (University of Pittsburgh Molecular Library Screening Center, 2007)
Hit rate of the full screen: of about 1,000 compounds, about 390 (39%) were called active. Roughly 8% stayed inconclusive and do not appear here. Rule as the data show it: active = inhibition above about 48%; inconclusive = no clear call, values can overlap the other calls; inactive = below that. Not all results are given here.

biological target: Gag-Pol polyprotein (Human immunodeficiency virus type 1 group M subtype B (isolate HXB2)) (UniProt P04585); assay: HIV-1 RT RNase H inhibitors, retest, confirmation, biochemical (AID 651); conditions: Recombinant RT RNase H, fluorescent RNA/DNA duplex cleavage; at 10 µM; hits give high values

| Compound | inhibition |
| --- | --- |
| COC(=O)N(c1ccc(OC)cc1)P1(=S)OCCC(C)O1 (stereo not given) | 57.7% (active) |
| CCc1c(C)[nH]c(=S)c(C#N)c1C | -2.67% (inactive) |
| Cc1cc(C(F)(F)F)nn1-c1nc(-c2ccco2)cc(C(F)(F)F)n1 | 38% (inactive) |
| O=C(NCc1ccccn1)c1ccc2nc(-c3ccco3)c(-c3ccco3)nc2c1 | 2.46% (inactive) |
| CCN(CC)c1ccc2oc(=O)c(C)nc2c1 | 0.308% (inactive) |
| Nc1ccc(-c2nnc(-c3ccc(-c4ccccc4)cc3)o2)cc1 | 63.3% (active) |
| Cc1ccc(-n2nc(-c3ccco3)cc2C(=O)NCc2cccnc2)cc1 | -3.12% (inactive) |
| COC(=O)C1=C(C)NC2=C(C(=O)c3ccccc32)C1c1ccc(-c2ccc(C(=O)O)cc2)o1 (stereo not given) | 5.29% (inactive) |
| CCC1=[N+]([O-])C(C)(/C(C)=N\O)N(O)C1(C)C (stereo not given) | 32% (inactive) |
| CCCc1nnc(NC(=O)CN2C(=O)c3ccccc3S2(=O)=O)s1 | 60.4% (active) |
| COC(=O)Nc1nc2ccc(Sc3ccccc3)cc2[nH]1 | 33.9% (inactive) |
| Cc1ccnc(N2CCCC(C(=O)Nc3cc(F)ccc3C)C2)n1 (stereo not given) | 9.38% (inactive) |
| CCOC(=O)c1sc(=S)n2c1[nH]c(=O)c1ccc(C(=O)OC)cc12 | 73.8% (active) |
| CCC(C)Sc1nc2c(c(=O)[nH]c(=O)n2C)n1CC(O)COc1cccc2ccccc12 (stereo not given) | 68.7% (active) |
| CC(C)C1N=C2c3ccccc3N=C(SCC(=O)c3ccc(O)c(O)c3)N2C1=O (stereo not given) | 64.7% (active) |
| COc1cc(C(=O)Nc2oc(-c3ccccc3)c(-c3ccccc3)c2C#N)cc(OC)c1OC | 53.6% (active) |
| CCCC(=O)N1CCc2[nH]c3ccccc3c2C1 | -2.83% (inactive) |
| NC(=O)Cn1c(=O)oc2ccccc21 | 35.5% (inactive) |
| Cc1ccc2c(c1)sc1ncc(NC(=O)c3ccccc3)c(=O)n12 | 46.4% (inactive) |
| Clc1ccccc1CSc1nnc(-c2ccco2)c(-c2ccco2)n1 | 18.5% (inactive) |
| Cc1ccnc(-n2sc3ccccc3c2=O)n1 | 60% (active) |
| COc1ccc(Nc2oc(-c3ccccc3Cl)nc2C#N)cc1 | 3.03% (inactive) |
| CCCc1nc2ccccc2c(=O)n1/N=C/c1ccc(O)c(O)c1 | 74.1% (active) |
| CCCCCn1c(SCCC(C)C)nc2c1c(=O)[nH]c(=O)n2C | 17.3% (inactive) |
| CN(c1ccccc1)c1ccc(/C=c2\s/c(=C(/C#N)C(=O)C(C)(C)C)n(Cc3ccco3)c2=O)cc1 | 50.5% (active) |

| Compound | inhibition |
| --- | --- |
| CCN(CC)S(=O)(=O)c1ccc2nc(COC(=O)c3n[nH]c4ccccc34)[nH]c2c1 | 29.7% (inactive) |
| Cc1nc(C)c(C(=O)Nc2cccc(C)c2C)o1 | 14.1% (inactive) |
| O=C(Nc1nc(-c2ccncc2)cs1)C1COc2ccccc2O1 (stereo not given) | 69.2% (active) |
| COc1ccc(N2C(=O)CN=C2Nc2cccc(C)c2C)cc1OC | 42.9% (inactive) |
| Cc1ccc(-n2c(N)c(C(=O)N3CCOCC3)sc2=S)c(C)c1 | -4.07% (inactive) |
| Cc1cccc(-n2c(N)c(C(=O)N3CCN(C)CC3)sc2=S)c1 | 67% (active) |
| Fc1ccc(-c2ccc(-c3nn4c(-c5ccco5)nnc4s3)o2)cc1 | 48.4% (active) |
| CC(C)CNC(=O)C1CCCN(S(=O)(=O)c2ccc(-n3cnnn3)cc2)C1 (stereo not given) | 40.6% (inactive) |
| c1ccc(Cc2nn3c(Cn4cnc5ccccc54)nnc3s2)cc1 | 59.7% (active) |
| Cc1ccc2cccc(O)c2[n+]1[O-] | 43.9% (inactive) |
| CCOC(=O)N1CCN(CC(=O)c2ccc3c(c2)CCN3)CC1 | 15.5% (inactive) |
| c1ccc(CSc2nnc(-c3ccco3)c(-c3ccco3)n2)cc1 | 42.2% (inactive) |
| CCc1nnc(NC(=O)CSc2nnc(COc3ccc(C#N)cc3)n2-c2ccccc2)s1 | 19.2% (inactive) |
| CC1CCc2c(sc(NC(=O)c3ccc(Cn4cc(Br)cn4)o3)c2C(N)=O)C1 (stereo not given) | 59.9% (active) |
| CCC(C)(C)NC(=O)C(c1cccn1C)N(Cc1ccc(C)cc1)C(=O)Cn1nnc2ccccc21 (stereo not given) | -5.01% (inactive) |
| COc1ccc(Cc2nnc(NC(=O)Cc3cccs3)s2)cc1 | 22.2% (inactive) |
| Cc1noc(C)c1CSc1nc2cc(S(=O)(=O)N3CCOCC3)ccc2o1 | 61% (active) |
| CCCCOC(=O)CNc1nnc(SCC(=O)OCC)[nH]c1=O | 43.7% (inactive) |
| O=C(Nc1cc(N2CCOCC2)ncn1)NC1(C(F)(F)F)Oc2ccc(Cl)cc2O1 (stereo not given) | -8.24% (inactive) |
| CCOc1ccc2[nH]c(=O)c(CN(CCCO)C(C)=O)cc2c1 | 15.8% (inactive) |
| COc1ccc(OC)c(Nc2nc(-c3ccc(O)c(O)c3)cs2)c1 | 77.2% (active) |
| COc1cccc(-c2nnc(NC(=O)c3ccc(S(=O)(=O)N(CC(C)C)CC(C)C)cc3)o2)c1 | 74.9% (active) |
| Cc1csc(NC(=O)NC2(C(F)(F)F)Oc3ccccc3O2)n1 | 33.8% (inactive) |
| COc1ccc(CCn2c(=N)c(C(=O)NCc3ccco3)cc3c(=O)n4cccc(C)c4nc32)cc1 | 1.96% (inactive) |
| Fc1ccc(-c2nnc3sc(-c4ccc5c(c4)OCO5)nn23)cc1 | 94.9% (active) |
